Assay results taken from ChEMBL document CHEMBL3988442, “University of Dundee, Small-Polar-MMV Screening Library” (2021).
Among all 48,000 compounds or so, about 13,000 (27%) showed an effect of 50% or more. Some of the results follow.

system: Wolbachia pipientis; assay: Anti-Wolbachia Cell-Based Screen; type: functional; design: scale not given: in the data most compounds retested in dose-response had high values; conditions: 5 µM

Row | Compound | Percent Effect [%]
1 | Cc1nc(C)n(CC2CCCN2CC(=O)NCCc2ccccc2)n1 (centres undefined) | 5.202
2 | CS(=O)(=O)CCC(=O)NC1(c2cccc(Br)c2)CC1 | -24.79
3 | CCn1cc(NC(=O)NCC(c2cccs2)N(C)C)cn1 (centres undefined) | -11.74
4 | CC(C)NC(=O)C1CCC2(CCN(Cc3cnn(C)c3)CC2)CO1.O=C(O)C(F)(F)F (centres undefined) | -4.372
5 | O=S(=O)(c1cccs1)N1CCC(c2nc(-c3cccs3)no2)CC1 | 1.77
6 | Cc1nc(-c2ccccc2)n(CC(=O)NC(C)C2CC2)n1 (centres undefined) | -16.22
7 | CCN1CC(C(=O)N2CC(Oc3ccccc3Cl)C2)CCC1=O (centres undefined) | -27.16
8 | Cc1cccc(C(=O)N2CCSCC2)c1NC(=O)c1cccnc1 | -13.65
9 | NC(=O)Cn1cc(NC(=O)NCCN2CCc3ccccc3C2)cn1 | 93.55
10 | CC(=O)N1CCCC1C(=O)NCCOc1cc(C)cc(C)c1 (centres undefined) | 2.584
11 | Cc1cc(C)n(CC(C)NC(=O)c2cc(C(C)C)on2)n1 (centres undefined) | -21.21
12 | COCC1CN(C(=O)CS(C)(=O)=O)Cc2ncn(CC3CC3)c21 (centres undefined) | 98.19
13 | CC(C)N(C(=O)Cn1nc2n(c1=O)CCCCC2)C1CCC1 | 81.53
14 | CCN(C)C[C@@H]1CN(Cc2cccc(O)c2)C[C@@H]1CO | -2.333
15 | Cc1[nH]c(=O)[nH]c(=O)c1CN1CCCC(CCc2ccccc2F)C1 (centres undefined) | 3.318
16 | Clc1cccc(N2CCC(NCc3cc[nH]n3)C2)c1 (centres undefined) | -6.457
17 | O=C(O)C(=O)O.c1cnc(-c2noc(C3CN(Cc4ccsc4)C3)n2)cn1 | 20.73
18 | CNc1nc(C(=O)N2C[C@H]3CC[C@@H]2CN(S(C)(=O)=O)C3)cs1 | -0.32
19 | CN1C(=O)C(c2cccnc2)CC12CCN(C(=O)c1ccc[nH]1)CC2 (centres undefined) | -0.8841
20 | COCC1COCCC12CCN(S(=O)(=O)c1ccccc1)CC2 (centres undefined) | 111.6
21 | CCn1ccnc1CN1CCC(CCC(=O)Nc2ccccc2Cl)CC1 | 11.39
22 | CNC(=O)NC(=O)CCN1CCN(c2ccc(C(=O)OC)cc2)CC1C (centres undefined) | 121.7
23 | Cc1ccc(CNc2nc(O)cc(C3CC(=O)N(C)C3)n2)cc1 (centres undefined) | 96.21
24 | O=C(O)C(F)(F)F.O=C(c1ccc[nH]1)N1CCCn2c(CNC3CCC3)nnc2C1 | 88.36
25 | CC(C)c1nnc(N2C[C@@H](CN(C)CCO)[C@@H](CO)C2)s1 | -2.617
26 | CC(C)n1nc(CNc2ncccn2)c2c1CN(S(C)(=O)=O)CC2 | 3.209

Row | Compound | Percent Effect [%]
27 | CN(C)S(=O)(=O)N1C[C@@H]2CC[C@H](C1)N(Cc1ccc(F)c(F)c1)C2 | -2.464
28 | CCn1nc(C)cc1C(=O)N1C[C@@H]2C[C@@H](c3noc(C)n3)O[C@@H]2C1 | 118.5
29 | COC(C)C(=O)Nc1cc(C(=O)N2CCSCC2)ccc1C (centres undefined) | -22.96
30 | Cc1ccsc1C(=O)N1CCc2ncc(CN3CCCC3)n2CC1.O=C(O)C(F)(F)F | -31.81
31 | CCc1nn2c(=N)c(C#N)n[nH]c2c1-c1ccc(OC)cc1 | 103
32 | CC(=O)Nc1nc(C(=O)N2CCCC2Cn2cc(C)cn2)cs1 (centres undefined) | -2.697
33 | CCCc1nc(C)c(C(=O)NCCN2CCOCC2)s1 | 118.3
34 | O[C@H]1[C@H](NCCSc2ccccn2)c2ccccc2C12CCNCC2 | -1.82
35 | O=C1N[C@H]2OCCC[C@H]2[C@H](c2ccc(C(=O)O)cc2)N1 | 126.1
36 | c1cnn(CC2CCCN2Cc2nc(C3CC3)no2)c1 (centres undefined) | 112.2
37 | Cc1cccc(NCC(=O)NC2(C#N)CCCC2)c1C(=O)N1CCCC1 | -22.31
38 | CC(=O)N1CCC2(CC1)CN(C(=O)c1cccc3[nH]ccc13)CCO2 | -6.539
39 | O=C(NCc1cccnc1)NCC(O)c1ccccc1C(F)(F)F (centres undefined) | -3.866
40 | O=C(NC1CCN(c2ccc(-c3ccccc3F)nn2)C1)c1cc[nH]n1 (centres undefined) | 3.887
41 | O=C(CN1CCCNC1=O)Nc1ccccc1SC(F)(F)F | 20.21
42 | Cc1csc(C(C#N)C(=O)NCc2cccnc2)n1 (centres undefined) | -20.56
43 | CNC(=O)[C@@H]1[C@H]2CN(Cc3ccoc3)CCN2C[C@H]1c1ccccc1 | 117.2
44 | O=C(NCc1cccnc1)C1=NOC2(CCN(C(=O)N3CCCC3)C2)C1.O=C(O)C(F)(F)F (centres undefined) | -7.099
45 | Cc1noc(CN2CCN(CCO)CC2)n1 | -2.451
46 | Cn1c(=O)c2c(n3ncnc13)NC(=O)CC2c1cccc(Br)c1 (centres undefined) | 114.2
47 | CC(C)CN1C[C@@H]2OCC(=O)N(c3ccccc3)[C@@H]2C1 | -2.791
48 | Cc1ccccc1-c1cncc(C2CCN(Cc3ccccn3)CC2)n1 | 93.34
49 | CCC(C)(CC(=O)OC)NC(=O)c1cccc(F)c1F (centres undefined) | 0.5787
50 | Cc1cc(C(=O)N2CCc3nc(N4CCCC4)nc(C)c3CC2)c(C)o1 | 102.5
51 | Cc1ccc(N2CCC(C(=O)O)(n3ccc(C(C)C)n3)CC2)nn1 | -12.67
52 | Cc1noc(C)c1CNC(=O)C(C)Oc1ccccc1F (centres undefined) | -0.2471

Row | Compound | Percent Effect [%]
53 | Cl.NC(C(=O)N1CCSc2ccccc2C1)c1ccccc1 (centres undefined) | 93.09
54 | COc1cc(OC)cc(-c2noc(C(N)CCSC)n2)c1 (centres undefined) | 122.3
55 | O=C(NCCNC(=O)c1ccc(Br)cc1)c1ccc(O)cc1 | 3.17
56 | NCCn1cc(C(=O)NCc2ccccc2Cn2cccn2)nn1 | -26.32
57 | CC(C)N(C)C(=O)CSCc1ccc(S(=O)(=O)N(C)C)o1 | -4.323
58 | CSc1ccc(CN2C[C@@H]3CC[C@@](O)(c4ccc(C)cn4)[C@@H]3C2)cc1 | 135.2
59 | CS(=O)(=O)c1ccc(NCc2ccccc2)cn1 | -7.161
60 | N#Cc1ccc(C(=O)N(C2CC2)C2CC(=O)NC2=O)cc1 (centres undefined) | -1.854
61 | COCC1CN(C(=O)Nc2cc(Cl)cc(Cl)c2)CCO1 (centres undefined) | -11.38
62 | Cc1cnn(CC2CCCN2Cc2cc(=O)n3cccc(C)c3n2)c1 (centres undefined) | 6.367
63 | Cc1cccc(C(=O)N2CCCCC2c2ccc(CN(C)C)cc2)n1 (centres undefined) | -0.9167
64 | C=Cc1ccc(C(=O)N2CCCC(Nc3ccc(F)c(F)c3)C2)cc1 (centres undefined) | -24.37
65 | CC[C@H]1CN(C(=O)c2cnc(CN3CCCC3)s2)CC[C@@]1(C)O | 12.41
66 | NC(=O)CN1C(=O)CO[C@H]2CN(Cc3ccc(F)c(F)c3)C[C@H]21 | 0.7627
67 | Cc1ccc(C(NC(=O)CN2CCc3cncnc3C2)C2CC2)cc1 (centres undefined) | 0.6852
68 | CSCCC(=O)N1CCCN(c2ccccc2C)CC1 | -1.705
69 | Cn1ncc2c1C(COCC1CC1)CN(Cc1nccs1)C2 (centres undefined) | -9.049
70 | CCn1cnnc1CNC(=O)NC(C)C(C)C (centres undefined) | -4.455
71 | COCc1cn(CC2CCN(Cc3cc(C)[nH]n3)CC2)nn1 | 114.7
72 | CN(Cc1cccnc1)CC1CC12CCN(c1nncs1)CC2.O=C(O)C(F)(F)F.O=C(O)C(F)(F)F.O=C(O)C(F)(F)F (centres undefined) | 10.12
73 | CC(=O)N(Cc1noc(C)n1)C1CCN(Cc2cccc(C#N)c2)C1 (centres undefined) | 124.3
74 | O=C1Nc2ccccc2CNC12CCN(CC1CCNC1)CC2 (centres undefined) | 113.7
75 | O=c1cc(CNS(=O)(=O)C2CC2)nc2n1CCCNC2 | 10.88
76 | CCc1nc(C2CCCN(C(=O)CCn3ccccc3=O)C2)no1 (centres undefined) | -2.479
77 | CCOc1cccc(C(=O)N2CCC3(CC2)[C@H](O)C[C@@H]3OC)c1 | 2.834
78 | CCC(CC)NC(=O)c1ccc2nnc(C3CCN(C(C)=O)C3)n2c1 (centres undefined) | -17.88

Row | Compound | Percent Effect [%]
79 | Cc1ccc(C)c(OCC(O)Cn2ncc3cnn(C)c(=O)c32)c1 (centres undefined) | -5.252
80 | Cc1nc(N)cc(C2CCN2CCOc2ccccc2)n1 (centres undefined) | 153.2
81 | O=C(CN1CCCC(c2noc(C3CC3)n2)C1)N1CCCC1 (centres undefined) | -17.34
82 | C[C@@H](NCc1cccc(Cl)c1)c1onc(-c2ccccc2)c1C(=O)O | -2.837
83 | N[C@H]1CN(C(=O)c2ccc(Cl)cc2O)C[C@@H]1C1CC1 | -2.238
84 | O=C(NCc1ccnc(-n2cccn2)c1)C1CC(=O)N(CC2CC2)C1 (centres undefined) | 153.4
85 | Cc1nc2c(c(=O)n1C)CN(C(=O)C1CCCN(CC(N)=O)C1)C2 (centres undefined) | -6.994
86 | Cc1cc(N2CCCCCC2)n2nc(C)c(C)c2n1 | -8.895
87 | CN(C)C(C(=O)NCCn1cccc1)c1cccc(F)c1 (centres undefined) | 1.101
88 | Cc1nn(C)c(C)c1C1CCCN1Cc1nc(-c2ccco2)oc1C (centres undefined) | -2.901
89 | COCCCN(Cc1cnc(N2CCCC2)nc1)C1CCN(C)CC1 | 104.1
90 | CC1c2ncc(COCC3CCOCC3)n2CCN1S(C)(=O)=O (centres undefined) | -5.189
91 | COc1cccc(-c2ncc(CN3CCOCC(O)C3)s2)c1 (centres undefined) | -5.443
92 | O=C(O)C(F)(F)F.c1nc2c(c(-c3ccsc3)n1)CCN(Cc1ccoc1)CC2 | -2.066
93 | Cc1ccc(CN2C[C@H](OCC3CCN(C)CC3)[C@H]3COC[C@H]32)o1 | 110.9
94 | CN(C)c1nc2c(c(N(C)C)n1)CCN(C(=O)CN1C[C@@H]3CC[C@H]1C3)C2 | -4.711
95 | CC(C)Cn1cncc1Cn1cccc(C(F)(F)F)c1=O | 13.38
96 | CC[C@H]1COCCN1C(=O)c1cnc(C(C)C)nc1C | -0.1974
97 | COCc1c(C(=O)N2CCCC(C(=O)c3ccccc3)C2)noc1C (centres undefined) | 18.29
98 | CCN(CC)S(=O)(=O)c1ccc(OC)c(NC(=O)CSC)c1 | -7.74
99 | CC(C)Oc1ccc(C(=O)N2CCC(Nc3cccnn3)CC2)cn1 | 123.7
100 | CCCc1n[nH]c(C2CN(C(=O)c3ccc(C)[nH]c3=O)CCO2)n1 (centres undefined) | 101.9
101 | Cc1nnc(NCC(c2ccco2)N2CCCCC2)c(C#N)c1C (centres undefined) | -2.88
102 | Cn1c(=O)n(C)c2nc(Br)c(CC(=O)c3ccccc3)n2c1=O | 113.8
103 | O=C(CCC1CCCO1)NS(=O)(=O)c1ccc(Cl)cc1 (centres undefined) | -0.06204
104 | CC(CNS(C)(=O)=O)c1ccc(F)c(F)c1 (centres undefined) | 0.4429
